Rows were chosen to be rich in hits. Some 11% of all compounds tested hit in one or more screens of this group.
BAZ2B block – BAZ2B (human) inhibition; Q9UIF8; AlphaScreen BAZ2B-H3K14Ac peptide displacement; Potency, µM (doses to about 114 µM), most hits filed as inhibitors; 360,000 tested, 4.4% active; further: nearly all actives have a fitted effect of over 60% in size
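Multi-concentration screen (max 110 uM) measuring displacement of acetylated histone H3 peptide from BAZ2B by AlphaScreen, using 50 nM protein, 50 nM peptide and 10 ug/mL streptavidin donor plus Ni-chelate acceptor beads.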
JMJD2A Tudor inh – inhibitors of human JMJD2A Tudor domain; O75164; AlphaScreen JMJD2A-Tudor / H3K4me3 peptide binding; Potency, µM (titrated, usually from 114 µM), usual class: inhibitors; 390,000 tested, 4.4% active; AID 504339; further: nearly all actives have a fitted effect of over 50% in size
L3MBTL1 block – L3MBTL1 (human) inhibition; AID 485360; Q9Y468; AlphaScreen L3MBTL1–H3K9me1 peptide binding; Potency, µM (series often up to 57.1 µM), most hits filed as inhibitors; 230,000 tested, 0.66% active; further: nearly all actives have a fitted effect of over 60% in size
Target sequence (Q9Y468 whole entry, looked up): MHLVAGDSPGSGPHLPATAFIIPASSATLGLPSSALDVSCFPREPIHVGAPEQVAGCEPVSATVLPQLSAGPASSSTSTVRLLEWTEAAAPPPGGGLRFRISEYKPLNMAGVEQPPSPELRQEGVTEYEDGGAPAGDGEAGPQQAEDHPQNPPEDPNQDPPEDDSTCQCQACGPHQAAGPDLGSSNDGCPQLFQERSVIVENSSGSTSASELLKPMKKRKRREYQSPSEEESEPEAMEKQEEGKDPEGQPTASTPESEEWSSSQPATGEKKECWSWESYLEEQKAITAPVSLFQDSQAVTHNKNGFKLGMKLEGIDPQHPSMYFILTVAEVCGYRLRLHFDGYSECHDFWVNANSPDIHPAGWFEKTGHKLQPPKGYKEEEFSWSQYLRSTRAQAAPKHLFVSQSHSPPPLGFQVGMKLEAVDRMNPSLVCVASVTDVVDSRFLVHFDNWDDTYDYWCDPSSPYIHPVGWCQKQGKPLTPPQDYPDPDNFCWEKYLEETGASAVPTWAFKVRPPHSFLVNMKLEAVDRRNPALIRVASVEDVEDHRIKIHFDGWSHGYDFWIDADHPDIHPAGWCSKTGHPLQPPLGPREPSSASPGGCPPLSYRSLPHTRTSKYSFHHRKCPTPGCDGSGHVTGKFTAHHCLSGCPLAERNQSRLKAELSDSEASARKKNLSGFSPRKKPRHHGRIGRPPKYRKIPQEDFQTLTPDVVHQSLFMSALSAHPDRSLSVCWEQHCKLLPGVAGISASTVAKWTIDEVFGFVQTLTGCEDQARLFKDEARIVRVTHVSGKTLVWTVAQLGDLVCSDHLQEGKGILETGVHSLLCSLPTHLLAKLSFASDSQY
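L3MBTL1 50 nM + b-AHA-H3(1-15)K9me1 75 nM, 30 min RT; compound added, 30 min RT; streptavidin donor/Ni-chelate acceptor beads 10 ug/mL each final, 30 min RT dark; AlphaScreen read.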
G9a inh – blocks human histone lysine methyltransferase G9a; Q96KQ7; G9a H3K9 monomethylation, AlphaScreen, 2 h; Potency, µM (highest dose often 102 µM), actives largely listed as inhibitors; 350,000 tested, 8.8% active; AID 504332; further: nearly all actives have a fitted effect of over 75% in size
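AlphaScreen read-out: biotin-H3K9 peptide (500 nM) methylation by 20 nM enzyme with 20 uM SAM, 2 h at room temperature after 15 min compound preincubation; anti-monomethyl H3K9 antibody plus donor/acceptor beads, 10 min dark.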
HP1b binding inh – inhibitors of HP1-beta chromodomain binding to methylated histone tails. AlphaScreen HP1-beta / biotin-H3K9me3 peptide binding. 390,000 tested, 0.56% active. P83916. Potency, µM (doses to about 114 µM), actives largely listed as inhibitors; further: nearly all actives have a fitted effect of over 70% in size
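HP1-beta protein (50 nM final) preincubated 30 min at room temperature with biotinylated H3(1-18)K9me3 peptide (50 nM) in PBS pH 7.4, 0.01% Tween-20, then compound added for 30 min. AlphaScreen streptavidin donor/nickel chelate acceptor beads (10 ug/mL final), 30 min dark, luminescence read.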
Numbers stand for hits; - = inactive; ? = inconclusive; . = no result shown; ! = not active in a repeat; [ ] = another dose, or the depositor's remark. The call rests on the fitted dose curve; in most records, active means well fitted inhibition curve with a large enough effect; inconclusive means small, poorly fitted or top-dose-only effect; inactive means no such curve, though single readings can be large or run the other way.

SMILES | BAZ2B block | JMJD2A Tudor inh | L3MBTL1 block | G9a inh | HP1b binding inh
Cc1ccc(CCNC(=O)c2cn(C)c3ccc(S(=O)(=O)N4CCC(C)CC4)cc3c2=O)cc1 | . | - | . | - | -
O=C(C1=C(O)C(=O)N(Cc2ccco2)C1c1cccc(O)c1)c1ccco1 (configuration not stated) | - | - | . | 50µM | -
Cc1cnc(SCCc2ccncc2)nc1C | - | . | - | 8.9µM | .
CCC(C)NC(=O)CSc1nc2cc3c(cc2c(=O)n1CCCCCC(=O)NCc1ccc2c(c1)OCO2)OCO3 (configuration not stated) | - | - | . | - | -
Cc1ccccc1C(=O)Nc1nnc(S(=O)(=O)N2CCCCCC2)s1 | 22µM! | 40µM! | - | 14µM | ?
Cc1nc(N2CCC(C)CC2)c2oc3ccccc3c2n1 | - | - | - | -[12.7 µM] | -
CCN(CC)S(=O)(=O)c1ccc2c(c1)N(CC(=O)N1CCN(c3ccc(Cl)cc3)CC1)C(=O)CO2 | - | - | . | - | -
CN(C(=O)COc1ccccc1)c1nnc(-c2cccnc2)s1 | - | - | . | -[12.7 µM] | -
Cc1c(C(=O)N2CCCCCC2)c(S(=O)(=O)N(Cc2ccccc2)C(C)(C)C)c(C)n1C | ? | - | . | - | -
O=C(NCCO)Nc1ccc2nsnc2c1 | - | - | ? | - | -
CN(C)c1ccc(CNc2nc(-c3ccco3)nn2S(C)(=O)=O)cc1 | ? | - | . | ? | -
CCn1c(O)c(C=Nc2ccccc2)sc1=O | - | - | - | - | -
COc1ccccc1NC(=O)CSc1sc2c(O)cc(=O)[nH]c2c1C#N | ? | ? | . | 8.9µM | -
CCCCN1CCc2c1nc1ccc(Br)cc1c2N | - | - | . | -[12.7 µM] | -
CC(=O)N1CCCc2cc(S(=O)(=O)Nc3ccc(C)c(C)c3)ccc21 | . | - | . | . | .
COc1cc(/C=C/C(=O)c2c(O)cc(C)oc2=O)cc(OC)c1O | ? | - | . | 45µM | -
C/C(=N\NC(=O)c1c(C)nc2ccccn12)c1ccc(O)cc1O | 1.8µM | - | . | - | -
CCOc1ccc(N2CC(C(=O)OCC(=O)c3ccc(OC)cc3)CC2=O)cc1 (configuration not stated) | - | 56µM | . | - | -
COc1ccc(N/N=C(/C#N)S(=O)(=O)c2nsc(C)c2C#N)cc1 | ? | ? | . | ? | -
CCCOCc1cc(CN2CCN(c3ccccc3OC)CC2)c(O)c2ncccc12 | 4.5µM | 20µM | . | ? | -
CC(C)c1ccc(NC(=O)C2CCCN(S(=O)(=O)c3ccc(Br)s3)C2)cc1 (configuration not stated) | - | - | . | - | -
CN(C)S(=O)(=O)c1ccc(C(=O)Nc2ccc(-n3nncc3-c3ccccc3)cc2)cc1 | - | - | . | - | -
COc1cc(/C=N\Nc2nc(-c3ccc(C)cc3)c(NC(C)=O)s2)ccc1O | 40µM | -[11.4 µM] | - | - | 28µM
CCc1cc(C(=O)NNC(=S)Nc2cccc(C)c2)cs1 | - | - | - | 10µM | -
COC(=O)c1oc2c(c1C)C(=O)CCC2 | - | - | - | - | -
SMILES | BAZ2B block | JMJD2A Tudor inh | L3MBTL1 block | G9a inh | HP1b binding inh
COc1ccc(NS(=O)(=O)c2ccc(NC(=S)NC(=O)c3cccnc3)cc2)nn1 | - | -[11.4 µM] | - | 28µM | -
Cc1ccc(S(=O)(=O)n2nc(-c3ccco3)nc2NCc2ccc(N(C)C)cc2)cc1 | 10µM | 25µM | . | 8.9µM | -
O=C(CSc1ccc(C(F)(F)F)cc1[N+](=O)[O-])N1CCOCC1 | - | - | -[2.29 µM] | -[0.501 µM] | -
Cc1ccc(CNC(=O)CS(=O)Cc2nc(-c3cccs3)oc2C)cc1 (configuration not stated) | - | - | . | 50µM | -
CCc1ccc(CNC(=O)C2CCCN(c3nn4cc(-c5ccc(F)cc5)nc4s3)C2)cc1 (configuration not stated) | - | - | . | - | -
Cc1ccc(C(=O)N(Cc2ccc(N(C)C)cc2)Cc2ccco2)cc1 | 35.5µM | 39.8µM | . | 14.1µM | ?
O=C(COC(=O)c1ccc(F)cc1Cl)NCc1ccco1 | 50µM | 50µM | ? | ? | ?
CCC(=O)Nc1ccc(S(=O)(=O)NCc2ccco2)cc1 | - | - | . | 45µM | -
O=C(NC1CCCC1)c1ccccc1OCc1ccccc1 | - | - | - | - | -
FC(F)(F)c1ccc(-c2noc(-c3ccccc3Br)n2)cc1 | - | - | . | - | -
Cc1nc2ccc(NC(=S)NCCCO)cc2nc1C | - | - | - | 28µM | 79µM
O=C(NC(=S)N(Cc1ccccc1)Cc1ccccc1)C1CCCCC1 | - | - | - | - | -
Cc1ccc(NC(=O)Cc2ccc(-n3cccc3)cc2)c(C)c1 | 50.1µM | - | ? | - | -
Cc1ccc(NC(=O)CSc2ccc(C(N)=O)cc2[N+](=O)[O-])cc1 | - | - | - | - | -
O=C1CC(c2ccc3c(c2)OCO3)c2ccc(O)cc2O1 (configuration not stated) | . | . | . | - | .
CN(C)c1ccc(CNC(=O)c2cc(S(=O)(=O)N3CCOCC3)cn2C)cc1 | - | - | - | 39.8µM | -
COCCNC(=O)C(c1ccc(C)o1)N(CC1CCCO1)C(=O)Cn1nnc2ccccc21 (configuration not stated) | - | - | - | 50µM | -
Cc1ccc(S(=O)(=O)N(C)/N=C/c2ccc(C(=O)O)cc2)cc1 | - | - | . | 45µM | -
Cc1ccc2c(C)c(C(=O)N3CCN(Cc4ccc5c(c4)OCO5)CC3)oc2c1C | ? | - | . | 50.1µM | -
CCOC(=O)c1ccc(N2C(=O)c3n[nH]c(-c4ccco4)c3C2c2cccc([N+](=O)[O-])c2)cc1 (configuration not stated) | 11µM | ? | - | ? | ?
CCN(CC)C(=O)CSc1nc(-c2cccs2)cc(-c2cccs2)c1C#N | - | - | - | 3.98µM | -
CC1=NN(c2ccccc2)C(=O)C1N=Nc1cccc(O)c1 (configuration not stated) | ? | ? | - | 70.8µM | -

Source: PubChem (National Center for Advancing Translational Sciences (NCATS))
